# PubChem BioAssay AID434962 (The Scripps Research Institute Molecular Screening Center, 2010)
# In all, about 320,000 compounds went through this assay and about 1,300 (0.41%) were called active. The full list was thinned out, with actives kept by preference. A number with no mark means an inactive call.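 The calls were made as follows: active = percent inhibition above the average of all tested compounds plus 3 SD, set per screening campaign (cut at about 16% in these data); inactive = the rest.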
# Molecular target: Insulin-degrading enzyme (Homo sapiens) (UniProt P14735)
# Sequence (P14735 whole entry, looked up): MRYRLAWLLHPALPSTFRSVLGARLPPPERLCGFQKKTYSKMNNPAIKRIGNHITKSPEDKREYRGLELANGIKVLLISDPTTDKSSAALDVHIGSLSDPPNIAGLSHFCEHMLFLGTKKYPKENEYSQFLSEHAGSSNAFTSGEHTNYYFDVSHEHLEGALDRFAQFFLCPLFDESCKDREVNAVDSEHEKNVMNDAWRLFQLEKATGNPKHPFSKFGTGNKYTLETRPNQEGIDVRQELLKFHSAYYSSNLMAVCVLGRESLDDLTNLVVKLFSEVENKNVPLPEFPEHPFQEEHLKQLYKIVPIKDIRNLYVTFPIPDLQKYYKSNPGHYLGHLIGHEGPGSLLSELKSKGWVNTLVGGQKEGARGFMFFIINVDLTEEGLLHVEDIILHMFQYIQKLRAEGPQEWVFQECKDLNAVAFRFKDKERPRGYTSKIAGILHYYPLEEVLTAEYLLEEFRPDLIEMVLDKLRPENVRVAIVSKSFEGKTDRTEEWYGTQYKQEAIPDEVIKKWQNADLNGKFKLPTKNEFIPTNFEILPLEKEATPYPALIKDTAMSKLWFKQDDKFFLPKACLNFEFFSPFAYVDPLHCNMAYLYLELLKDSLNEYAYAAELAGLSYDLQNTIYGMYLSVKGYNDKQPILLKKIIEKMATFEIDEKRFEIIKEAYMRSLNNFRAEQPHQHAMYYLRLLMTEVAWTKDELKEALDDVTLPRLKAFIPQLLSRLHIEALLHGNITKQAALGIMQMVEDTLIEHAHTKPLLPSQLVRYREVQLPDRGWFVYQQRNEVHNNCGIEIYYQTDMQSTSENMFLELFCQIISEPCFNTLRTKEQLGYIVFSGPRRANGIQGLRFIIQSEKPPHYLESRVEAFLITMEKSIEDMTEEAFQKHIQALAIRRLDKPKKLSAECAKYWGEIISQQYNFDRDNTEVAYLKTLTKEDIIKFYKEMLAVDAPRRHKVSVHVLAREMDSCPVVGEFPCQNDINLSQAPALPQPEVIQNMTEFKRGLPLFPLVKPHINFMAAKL
# Experiment: human IDE inhibitors in live cells, primary screen, fluorescence polarization, HEK cells, FAbetaB substrate (AID 434962);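 also: IDE supplied by intact live HEK cells; FP after avidin binding of uncleaved biotin substrate so inhibition keeps polarization high; 0% = DMSO wells and 100% = 60 µM reference IDE inhibitor Ii1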
# Conditions: FAbetaB cleavage, at 5.59 µM, stronger effect = higher value
row,Compound,inhibition
1,O=C(CCc1ccc(S(=O)(=O)N2CCOCC2)cc1)Nc1ccc2ccccc2c1,26.8% (active)
2,C=CCOc1cccc(C2C(C(=O)c3ccc(C)o3)=C(O)C(=O)N2CCCn2ccnc2)c1 (stereo not drawn),1.55%
3,CN1C(C)(C)CC(NC(=O)CCC(=O)NC2CC(C)(C)N(C)C(C)(C)C2)CC1(C)C,0.6%
4,COCCCNC(=O)/C=C/c1ccc(OCc2c(F)cccc2Cl)cc1,11.8%
5,O=C(c1cccnc1)N(c1cc2sc(=O)oc2c2ccccc12)S(=O)(=O)c1ccccc1,20.4% (active)
6,CCN1CCCC1CNc1ncnc2c1[nH]c1ccc(F)cc12 (stereo not drawn),17% (active)
7,COCCNC(=O)/C(C#N)=C/c1cccc(OCc2ccccc2)c1,3.27%
8,CCN1/C(=C/c2ccc3ccc(C)cc3[n+]2CC)Sc2ccccc21,31.9% (active)
9,CCc1ccccc1N(CC(=O)N1CCN(c2ccccc2F)CC1)S(C)(=O)=O,-4%
10,CCCCOC(=O)c1ccc(NC(c2ccc(C)cc2)P(=O)(OC)OC)cc1 (stereo not drawn),7.2%
11,COc1ccc(CNC(=O)/C(C#N)=C/c2cccc(OC)c2OC)cc1,2.96%
12,CC(C)OCCCNC(=S)N1CCC(C(=O)c2ccc3c(c2)OCCO3)CC1,7.22%
13,Cc1cccc(OCC(O)CN2CCN(CCN3C(=O)c4cccc5cccc(c45)C3=O)CC2)c1C (stereo not drawn),-8.18%
14,COc1ccc(OCCCn2cccc2/C=C2/C(=N)N3OC(C)=CC3=NC2=O)cc1,1.48%
15,Cc1cc(N2C(=O)C(O)=C(C(=O)c3ccc(C)o3)C2c2ccc(OCc3ccccc3)cc2)no1 (stereo not drawn),-9.32%
16,COc1cc(C(=O)NCC(=O)N2CC=C(c3ccccc3)CC2)cc(OC)c1OC,-2.8%
17,CCOc1ccc(NC(=O)CN(C)CC(=O)Nc2cccc(Cl)c2C)cc1OCC,1.24%
18,O=C(CSc1ncnc2sccc12)N1CCN(C(=O)c2cccs2)CC1,3.13%
19,CC(C)OCCCNc1ncnc2c1[nH]c1ccc(F)cc12,27.3% (active)
20,Cc1ccc(C(=O)c2ccc(N3CCN(C)CC3)c([N+](=O)[O-])c2)cc1,-2.73%

row,Compound,inhibition
1,COc1ccc2c(c1)c1nc3n(c(=O)c1n2CC(=O)Nc1ccccc1)CCS3,-0.03%
2,COC(=O)c1cc(C(=O)OCC(=O)Nc2cc(C)on2)cc([N+](=O)[O-])c1,0.35%
3,COc1ccc(NS(=O)(=O)c2ccc(NC(=O)C(C)(C(F)(F)F)C(F)(F)F)cc2)nn1,6.58%
4,Cc1cc(C)c(/C=C2\C(=O)Nc3ccccc32)[nH]1,66.2% (active)
5,Cc1ccc(CC(=O)N(C)CC(=O)N(CC(C)C)c2c(N)n(CC(C)C)c(=O)[nH]c2=O)cc1C,-2.63%
6,CCn1c(O)c(N=NC2=NC(=O)CS2)c2cc(C)ccc21,5.14%
7,COc1ccc(NC(=O)C(C)SCc2ccccc2)cc1 (stereo not drawn),-4.67%
8,Cc1ccccc1NC(=O)Cc1nc(COC(=O)c2ccc(C(F)(F)F)cc2)cs1,7.39%
9,COc1cccc(/C=C/C(=O)OCC(=O)N2CCCc3ccccc32)c1,0.1%
10,CC(C)(C)C(=O)Nc1ccc(C(=O)N/N=C/c2ccccc2OC(=O)c2ccc(Cl)cc2Cl)cc1,-0.07%
11,Cc1ccccc1NC(=O)C(C)c1ccc(-c2ccccc2)c(F)c1 (stereo not drawn),4.53%
12,CCc1ccc(N(C(=O)c2csnn2)C(C(=O)NC2CCCCC2)c2ccncc2)cc1 (stereo not drawn),3.98%
13,Cc1nn(C)cc1C(=O)c1ccccc1,16.3% (active)
14,COc1ccc(NC(=O)CSc2nnc(C3CC3)n2C)cc1S(=O)(=O)N1CCCCC1,0.43%
15,CCCNC(=O)N1CCN(C(=O)NCCC)CC1,4.47%
16,Cc1cccc2sc(N(CCCN(C)C)C(=O)CCS(=O)(=O)c3ccccc3)nc12,1.58%
17,O=C(Cn1nnc2ccccc2c1=O)Nc1cc(C(F)(F)F)ccc1N1CCOCC1,6.97%
18,CC(=O)CC(CC(=O)NC1CCCCC1)c1ccccc1 (stereo not drawn),-6.38%
19,CN1C(=O)/C(=C/C=C2\SCCN2C)OC1=S,25.2% (active)
20,CN1/C(=c2/s/c(=C3/C(=O)N(c4ccccc4)NC3=Nc3ccccc3)n(C)c2=O)C(C)(C)c2ccccc21,27% (active)

row,Compound,inhibition
1,O=C(Nc1ccc(Cl)c(Cl)c1)N1CC=C(c2ccccc2)CC1,19.1% (active)
2,Cc1cc(C(=O)NCCc2ccc(Cl)cc2)c(C)o1,-1.15%
3,Cc1nc2ccccc2c(=O)n1NC(=O)c1ccccc1,7.25%
4,O=C(C1=C[C@H](c2coc3ccccc3c2=O)C[C@H](OCc2ccc(CO)cc2)O1)N1CCOCC1,4.19%
5,Cc1cc(OCCCC(=O)NCCN2C(=O)S/C(=C\c3cccnc3)C2=O)ccc1Cl,3.84%
6,CCCC1CCC(=NNC(=S)NCCc2ccccc2)CC1 (stereo not drawn),1.89%
7,C[n+]1ccc(/C=C/c2c[nH]c3ccccc23)cc1,23.9% (active)
8,N#C/C(=C(/O)COc1cccc2ccccc12)c1nc2ccccc2[nH]1,-1.21%
9,CCCCN(C1CCS(=O)(=O)C1)S(=O)(=O)c1ccc(C(C)C)cc1 (stereo not drawn),5.43%
10,N#Cc1c(N2CCCCC2)nc(N)c2c(N)nc(SCC(=O)O)cc12,7.07%
11,COc1ccc(/C=C2\SC(=S)N(CCC(=O)Nc3cccc(C(=O)O)c3)C2=O)cc1OC,1.95%
12,O=C(CSc1nnc(CNC(=O)c2ccc(F)cc2)o1)Nc1ccc2c(c1)OCO2,1.15%
13,COc1cccc2cc(C(N)=O)/c(=N\NC(=O)c3ccccc3)oc12,-0.22%
14,CN(C)CCCNC(=O)/C=C/c1ccc(OCc2c(F)cccc2Cl)cc1,5.4%
15,NC(=O)NC(=O)CSc1nc2cc([N+](=O)[O-])ccc2n1-c1cccc(C(F)(F)F)c1,-2.07%
16,N#C/C(=C/c1ccc(N2CCOCC2)o1)C(=O)N1CCOCC1,14.4%
17,O=C1CCN(CCCc2ccccc2)CCN1CCO,9.53%
18,CCCc1cc(=O)oc2c(C)c(OCC(=O)N3CCC(C(=O)O)CC3)ccc12,0.15%
